# PfHsp90 yeast 2: inhibits growth of yeast expressing Plasmodium falciparum Hsp90; S. cerevisiae expressing PfHsp90, BacTiter-Glo ATP, 48 h; yeast lacking PDR1 and PDR3 efflux regulators; inhibition, % at 9.4 µM; 0.32% of 310,000 active;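 active = every replicate shows inhibition above about 80%, whatever the replicate mean, limit read from the data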;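 note: 0% = DMSO neutral controls and 100% = 20 µM radicicol positive controls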
# SUMO Mot1 rescue: inhibitors of SUMOylation pathway: yeast Mot1-301 growth rescue | growth rescue, % at 18.8 µM | 1% of 320,000 active | S. cerevisiae Mot1-301 growth rescue, ATP luminescence, 38.5C; percent above DMSO median, 100 means doubled | AID 2716;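 active = every valid replicate shows activation above 250% relative to neutral control wells; inactive = the rest, any valid replicate at or below 250%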;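 note: OY570 slx delta 5 strain wells were the positive control but not used for scaling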
# TIM10 inh: inhibits growth of TIM10 yeast strain. S. cerevisiae TIM10 strain growth, BacTiter-Glo luminescence, 24 h. 1.4% of 330,000 active. inhibition, % at 10 µM;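 active = inhibition of 40% or more at the single tested concentration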;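 note: wild-type TIM10 isogenic control strain grown at permissive 25 °C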
# tim10-1 inh: inhibits growth of tim10-1 mutant yeast; S. cerevisiae tim10-1 ts strain growth, BacTiter-Glo, 24 h; 2.2% of 330,000 active; inhibition, % at 20 µM;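 active = inhibition of at least 40%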;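 note: mutant grown at 25 °C; 0% = DMSO wells with yeast and 100% = wells holding no yeast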
# tim23-1 inh: inhibits growth of tim23-1 mutant yeast; S. cerevisiae tim23-1 growth, BacTiter-Glo luminescence, 24 h; inhibition, % at 20 µM; 1.3% of 330,000 active;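 active = growth inhibition of the mutant yeast at or above 50%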;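 note: temperature-sensitive mutant grown at 25 °C; plate controls were DMSO-treated mutant yeast for no effect and medium wells lacking yeast for full effect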
# tim10-1 confirm: tim10-1 yeast growth inhibition, confirmed | S. cerevisiae tim10-1 ts strain growth, BacTiter-Glo, 24 h | inhibition, % at 20 µM | shares compounds with tim10-1 inh | 56% of 7,400 active;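 active = inhibition of yeast growth at or above a set limit in either of two repeat tests at 20 µM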;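 note: tim10-1 mutant grown at permissive 25 °C to find synthetic lethal compounds; 0% = DMSO yeast wells and 100% = medium wells without yeast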
# Active calls of the source: *; x = no result shown. Sampled rows, rich in hits. Any-hit rate of the full collection: about 4.4%.
SMILES,PfHsp90 yeast 2,SUMO Mot1 rescue,TIM10 inh,tim10-1 inh,tim23-1 inh,tim10-1 confirm
Cc1c(Cl)cnc(NC(=O)COC(=O)[C@H](C)NC(=O)c2ccccc2)c1Cl,12,x,12,14,20,x
Cc1cc(C)n(CCc2nc(-c3cc4ccccc4o3)cs2)n1,8,21,23,43*,43,30
COc1ccccc1CNC(=O)CS(=O)(=O)c1ccc(C)cc1,17,-16,-5,-11,1,x
Cc1cccnc1NC(=S)Nc1ccc(F)cc1F,13,9,20,0,34,x
CC1CC(C)CN(S(=O)(=O)c2ccc(C(=O)Nc3nnc(-c4cccs4)o3)cc2)C1 (centres undefined),-54,-12,18,42*,6,21
COc1nc(OC)nc(N2CCC(C(=O)NC3CC3)CC2)n1,32,0,3,-4,13,x
COc1ccc(/C=C(\C#N)C(=O)N2COCC2(C)C)cc1,-10,-3,21,47*,47,31*
COCCn1ccc2c(OCC(=O)Nc3ccccc3OC)cccc2c1=O,x,17,11,23,23,x
Cc1csc(=N)n1-c1ccc(Cl)cc1,-9,20,19,48*,40,23
O=C(OCc1cccc([N+](=O)[O-])c1)c1ccc[nH]c1=O,-12,-6,12,-8,1,x
CC(=O)N1CCN(c2cc(N3CCc4ccccc4C3)c(F)cc2[N+](=O)[O-])CC1,x,6,25,52*,43,32*
CCC(=O)c1c(CC)c2n3c1CC[C@H]3CCC2,-7,-3,13,31,23,x
Cc1ccc(NC(=O)c2cc(NC(=O)c3ccco3)ccc2N2CCCCC2)cc1,-27,-21,12,18,17,x
Nc1c(C(=O)OCC(=O)Nc2cccc([N+](=O)[O-])c2)[nH]c(=O)[nH]c1=O,x,-31,-11,6,18,x
O=C(COC(=O)c1ccc([N+](=O)[O-])o1)NCc1ccc(F)cc1,-29,5,-211,-181,-47,x
CC(=O)c1ccc(S(=O)(=O)N2CCN(CC(=O)NC(=O)NC3CCCCC3)CC2)cc1,-16,-2,x,x,x,x
CCC1CN(C(=O)NCc2ccc(F)cc2)c2cc(C)ccc2O1 (centres undefined),-42,-9,10,41*,21,24
CCn1c(SCC(=O)NC2CCCCC2)nnc1-c1ccco1,-13,-6,-5,-5,-7,x
O=Cc1ccccc1-c1cn(CN2C(=O)c3ccccc3C2=O)nn1,-39,0,9,25,33,x
Cc1ccc(CNC(=O)C2CSC3(C)CCC(=O)N23)cc1 (centres undefined),x,-11,3,1,2,x
CN1CCc2c(sc(NC(=O)C3CCN(S(=O)(=O)c4cccs4)CC3)c2C(N)=O)C1,11,1,-1,-4,-13,x
COC(=O)COc1ccc(S(=O)(=O)N2CCCCCC2)cc1C,20,33,3,8,7,x
Cc1nc2c(Br)c(C)nn2c2c1CCC2,-3,-15,2,48*,6,30
O=C(c1ccc(-c2cccc(Cl)c2Cl)o1)N1CCOCC1,-8,-11,22,44*,39,42*
O=C(CSc1nnc(C2CC2)n1C1CC1)c1cccs1,-2,0,11,6,13,x
SMILES,PfHsp90 yeast 2,SUMO Mot1 rescue,TIM10 inh,tim10-1 inh,tim23-1 inh,tim10-1 confirm
NC(=O)COC(=O)c1ccc(Cl)c(S(=O)(=O)N(Cc2ccccc2)c2ccc(Cl)cc2)c1,-19,-19,8,41*,28,32*
COCCCNC(=O)c1c(N)n(/N=C/c2ccccn2)c2nc3ccccc3nc12,-7,x,29,42*,8,27
O=C(COc1ccc([N+](=O)[O-])cc1)Nc1ccc2c(c1)CCC2,-13,-3,-10,-18,39,x
COc1ccc(S(=O)(=O)N/N=C(/C)c2ccc(Cl)cc2)cc1,x,101,32,52*,45,44*
O=C(COc1ccccc1Cl)N1CCN(c2ccc([N+](=O)[O-])c(N3CCCCC3)c2)CC1,-4,-7,19,22,38,x
Cc1cc(-c2ccc(C)c(S(=O)(=O)N3CCN(c4ccccn4)CC3)c2)on1,-4,-1,18,42*,39,32*
CC12C(=O)N(c3cccc(OC(=O)c4ccco4)c3)C(=O)C1C1c3ccccc3C2c2ccccc21 (centres undefined),x,115,20,42*,39,25
CC(C)C(=O)NNc1ccccc1,29,2,-38,-47,3,x
COCCNC(=O)c1cccc(OC2CCN(Cc3ccc(F)cc3OC)CC2)c1,10,-10,-2,-7,-1,x
CC1(C)CC(=O)C2=C(C1)N(c1cccnc1)C(N)=C(C#N)C2c1cccs1 (centres undefined),2,-9,-1,40*,22,33*
COc1cc(C2NC(=O)CCC2[N+](=O)[O-])c(OC)cc1Br (centres undefined),4,48,9,-9,-5,x
CCCc1nc([N+](=O)[O-])c(S(=O)(=O)c2ccccc2)n1CC(C)C,11,51,21,50*,32,26
CCCCCOC(=O)CC(C(=O)OCCCCC)N1CCCCC1 (centres undefined),-4,28,5,22,22,x
Cc1cccc(NC(=O)/C=C/c2ccc([N+](=O)[O-])s2)c1,0,-6,x,x,x,x
C/C(=C\C(=O)c1ccccc1)NNc1nc2ccccc2s1,-13,293,34,55*,34,39*
CCOc1ccc(OCC)c(S(=O)(=O)N2CCCCC2C)c1 (centres undefined),9,0,20,43*,46,11
Cc1cc(C)c2nc(C(F)(F)F)c(C#N)c(N)c2c1,-7,-24,30,42*,11,20
CCc1nc2ccc(C(=O)NCc3ccc(C)o3)cc2nc1CC,-42,11,6,49*,36,6
CN(C(=S)Nc1ccc(Oc2ccccc2)cc1)C1CCCCC1,-2,7,27,40*,21,19
CCc1cc2c3c(c(=O)oc2cc1O)CCCC3,-15,-13,39,41*,39,12
COc1ccc2c(ccc[n+]2CC(=O)c2ccccc2)c1,23,11,1,15,-6,x
Cc1cc(Br)ccc1NC(=O)CNC(=O)CSc1nccn1C,-9,15,-3,-9,-5,x
O=S(=O)(Nc1ccccc1)c1ccc(-c2cnc(C3CC3)o2)cc1,21,18,3,46*,34,-38
CCOC(=O)c1ccc(NC(=O)c2nc(S(=O)(=O)Cc3ccccc3)ncc2Cl)cc1,9,72,0,55*,31,21

# From PubChem BioAssay
